Results from PubChem BioAssay (NCI).
Compounds without any hit were thinned out: in the full panel of roughly 83,000, 20% have a hit.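 The endpoint reported here, percent growth, reads 100 for growth as untreated, 0 for no net growth and -100 for all cells dead.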 A number with no mark means an inactive call. Calls of active or inactive are those of the source. How the source made its calls: active means growth percent below 10; inactive means the rest.

Columns and labels:
Assay in all cases: NCI-60 one-dose screen, 48 h (100 = growth as untreated, 0 = no growth, -100 = all killed)
Settings in all cases: 10 µM
SN12C renal = tested on: SN12C renal
UO-31 renal = tested on: UO-31 renal
TK-10 renal = tested on: TK-10 renal
ACHN renal = tested on: ACHN renal
CAKI-1 renal = tested on: CAKI-1 renal
A498 renal = tested on: A498 renal
CCRF-CEM leukemia = tested on: CCRF-CEM leukemia
MOLT-4 leukemia = tested on: MOLT-4 leukemia
RPMI-8226 leukemia = tested on: RPMI-8226 leukemia
OVCAR-8 ovarian = tested on: OVCAR-8 ovarian
OVCAR-5 ovarian = tested on: OVCAR-5 ovarian
OVCAR-4 ovarian = tested on: OVCAR-4 ovarian
SK-OV-3 ovarian = tested on: SK-OV-3 ovarian
IGROV1 ovarian = tested on: IGROV1 ovarian
OVCAR-3 ovarian = tested on: OVCAR-3 ovarian
HS 578T breast = tested on: HS 578T breast
NCI/ADR-RES ovarian = tested on: NCI/ADR-RES ovarian
T-47D breast = tested on: T-47D breast
SR leukemia = tested on: SR leukemia

Row | SMILES | growth (SN12C renal) | growth (UO-31 renal) | growth (TK-10 renal) | growth (ACHN renal) | growth (CAKI-1 renal) | growth (A498 renal) | growth (CCRF-CEM leukemia) | growth (MOLT-4 leukemia) | growth (RPMI-8226 leukemia) | growth (OVCAR-8 ovarian) | growth (OVCAR-5 ovarian) [%] | growth (OVCAR-4 ovarian) | growth (SK-OV-3 ovarian) | growth (IGROV1 ovarian) [%] | growth (OVCAR-3 ovarian) | growth (HS 578T breast) | growth (NCI/ADR-RES ovarian) | growth (T-47D breast) | growth (SR leukemia)
1 | CC(=O)CSC(C)=O | 100% | 91.3% | 122% | 97.8% | 91.6% | 99.1% | 94.8% | 105% | 93.2% | 108% | 106 | 98% | 110% | 99.2 | 115% | 101% | 111% | – | –
2 | CN(C)c1ccc(N=C2C=CC(=O)c3ccccc32)cc1 | 55.4% | 48.8% | 111% | 79.5% | 80.9% | 91.3% | 70.5% | 77.6% | 65.4% | 76.3% | – | 71.5% | 95.4% | 88.6 | 23.8% | 95.6% | 85.5% | 81.3% | –
3 | O=C(O)CCCCSc1ncnc2nc[nH]c12 | 107% | 70% | 98% | 102% | 93.5% | 132% | 101% | 101% | 108% | 98.3% | 102 | 116% | 92.9% | 97.5 | 100% | 122% | 107% | 97.2% | –
4 | O=C1Nc2ccccc2C1=NC1CCCCC1 | 107% | 55.5% | 107% | 97.9% | 79.3% | 109% | 108% | 111% | 103% | 98.1% | 106 | 96.3% | 95.4% | 88.5 | 103% | 116% | 103% | 83.1% | –
5 | c1ccc(CSc2nnc3c4c5c(sc4nc(-c4cccnc4)n23)CCCCCC5)cc1 | 56.5% | 94.8% | 72.2% | 73.7% | 71.6% | 58.5% | 25.2% | – | 20.1% | 20.3% | 95.2 | 27.3% | 71.2% | 77 | 36.4% | 86.2% | 100% | – | 46.5%
6 | NC(=S)N=Nc1c(O)c2ccccc2c2ccccc12 | -88.7% (active) | 42.5% | 116% | 60.7% | 83.5% | 101% | 106% | 100% | 58.7% | 36% | 107 | 73.6% | 92.3% | 68.9 | 29.9% | 62% | 27.1% | 68.3% | –
7 | CCN1CCCC1CNC(=O)c1ncc(-c2ccc(C(F)(F)F)cc2)c(NC2CCCCCC2)n1 (centres undefined) | 86.7% | 45% | 74.1% | 93.5% | 83% | 58.3% | 63.3% | 66.3% | 58.9% | 74% | 101 | 78% | 89.9% | 77 | 79.5% | – | 89.7% | 78.9% | -16.6% (active)
8 | COc1ccc(-c2nn(-c3cccc(NC(=O)Nc4ccc(Cl)c(C(F)(F)F)c4)c3)cc2-c2ccncc2)cc1Cl | 21.1% | -11.2% (active) | 10.3% | 12.6% | 9.1% (active) | -0.894% (active) | -3.16% (active) | -6.09% (active) | -19.2% (active) | 1.48% (active) | – | 21.7% | 16.7% | 15.7 | -2.03% (active) | 33.8% | 9.26% (active) | -6.17% (active) | -18.4% (active)
9 | COc1ccc(-c2nc3sc(C4CC4)nn3c2/C=C2/C(=O)Nc3ccc(OC)cc32)cc1 | 91.9% | 75.6% | 95.8% | 78% | 78.8% | 49.4% | 75.8% | – | 58% | 76.7% | 89.5 | 44.6% | 50.9% | 81.5 | 79.7% | 25.3% | 77.2% | – | 26.5%
10 | COc1ccc(S(=O)(=O)Nc2c(/C=C\c3cc(OC)c(OC)c(OC)c3)ccc(OC)c2O)cc1 | 20.9% | 39.9% | 39.9% | 22.7% | 32.9% | -19.9% (active) | 13.5% | 8.7% (active) | 7.59% (active) | -0.813% (active) | – | 53% | 18.5% | 33.2 | -8.9% (active) | -8.12% (active) | -2.42% (active) | 82.2% | 10.5%
11 | O=C(Nc1cccc(-n2cc(-c3ccncc3)c(-c3cc(O)cc(Cl)c3)n2)c1)c1ccc(N2CCOCC2)c(C(F)(F)F)c1 | 46.4% | 3.98% (active) | 70.3% | 20.7% | 14.8% | 72.7% | 13.1% | -29.7% (active) | -3.77% (active) | 22.7% | – | 77.1% | 50.7% | 44.3 | 36.4% | 17.9% | 35% | 29.3% | -12.4% (active)
12 | CSC1=NCCCC1 | 110% | 86.8% | 125% | 102% | 115% | 106% | 103% | 108% | 106% | 106% | 112 | 105% | 108% | 108 | 110% | 116% | 118% | 107% | –
13 | C(CCCC1=NCCO1)CCCC1=NCCO1 | 102% | 90.9% | 110% | 105% | 103% | 101% | 104% | 105% | 89.4% | 106% | 100 | 109% | 105% | 114 | 99.9% | 99.3% | 104% | 109% | –
14 | N#Cc1ncc(-c2cc(F)c(F)c(F)c2)c(NC2CCCCCC2)n1 | 83.6% | 89.4% | 105% | 92.6% | 92.9% | 52.2% | 83.9% | 78.1% | 81.1% | 96.2% | – | 77.8% | 88.3% | 93.5 | 100% | 73.3% | 95.3% | – | 78.8%
15 | CC1(C)Cc2c(sc3ncn4nc(-c5ccc(O)cc5)nc4c23)CO1 | 63.5% | 44.3% | 56.4% | 67.6% | 76.7% | -9.39% (active) | 70.5% | 69.4% | 57.7% | 58.5% | 86.6 | 64.1% | 79.8% | 75.5 | 86.5% | – | 64.7% | 48.7% | 22.8%
16 | Cc1cc(C)c2c(n1)sc1c(Nc3ccc(Cl)cc3)ncnc12 | -20.9% (active) | -19.8% (active) | 47.7% | 1.33% (active) | 12.1% | -9.23% (active) | 4.05% (active) | -6.2% (active) | 23.7% | 4.06% (active) | 29 | 84.4% | 35.2% | 70.8 | 33.3% | – | 15.1% | 23.4% | 3.86% (active)
17 | COc1ccc(Nc2ccnc(NCCNc3ccnc4cc(Cl)ccc34)n2)cc1 | 57.7% | 44.8% | 71.6% | 57.3% | 60.6% | 37.3% | 42.1% | 18% | -22.9% (active) | 59.5% | 51.2 | 37.1% | 74.7% | 24.6 | 60.3% | 76.8% | 66.8% | 34.9% | –
18 | Clc1ccc2c(NCCCNc3nccc(Nc4ccc(Br)cc4)n3)ccnc2c1 | -65.1% (active) | -72.3% (active) | -90.4% (active) | -90.6% (active) | -80.4% (active) | 19.6% | -24.5% (active) | -44.6% (active) | -59.9% (active) | -65.2% (active) | 15.3 | -9.2% (active) | -44.1% (active) | 24.2 | -22.8% (active) | -56% (active) | 0.467% (active) | -56.2% (active) | –
